From ChEMBL document CHEMBL1857833, “Screening and optimization of specific chemical series against human African Trypanosomiasis (HAT)” come the findings set out here.

About 390 (8.9%) of roughly 4,400 compounds showed an effect of 50% or more. Only a selection was taken, and strong results are over-represented in it overall.

For the assay, the system named is Trypanosoma brucei. Kind of assay: DNDI: Inhibition of Human African Trypanosomiasis, SBRI 427, in vitro at 2 ug.mL-1. Type of assay: functional.
As a reminder, the % inhibition is the relative decrease from the control value, in per cent. As to `Cc1ccc(/C(=N/O)N2CCCCC2)c(Oc2ccc3oc4ccccc4c3c2)n1`, the “% inhibition” value is reported as 7%. The same measure for `CCC(CC)N/C(=N\O)c1ccc(C)nc1Oc1cc(Cl)ccc1Cl`: 100%; for `Cc1ccc(/C(=N/O)NC2CC(C)CC(C)(C)C2)c(Oc2ccc(F)c(F)c2)n1` (stereo not given): 11%; for `CC1CCC(N/C(=N\O)c2ccnc(Oc3ccc(F)c(Cl)c3)c2)CC1` (stereo not given): 42%. The same measure for `CC1C=CC(C)N1/C(=N\O)c1cccnc1Oc1ccc(Cl)cc1` (stereo not given): -7%; for `Cc1ccc(Oc2ccc(/C(=N/O)NCC3CC3)cn2)c(C)c1`: 98%. The same measure for `CCN(Cc1coc(-c2cccc(OC)c2)n1)c1cccc(C)c1`: -18%; for `CN(Cc1coc(-c2ccc(F)cc2)n1)C(c1ccccc1)c1ccccc1`: -2%; for `Cc1ccc(/C(=N/O)NCC(C)C)c(Oc2cccc(F)c2)n1`: 79%.

As for `Fc1cccc(-c2nc(CN3CCN(c4ncccn4)CC3)co2)c1`, the “% inhibition” value was determined as 6%. With `COc1ccc(CN/C(=N\O)c2ccc(Oc3cc(C)cc(C(C)C)c3)nc2)cc1`, the “% inhibition” value came to 28%. The result for `Cc1cc(C)cc(CN/C(=N\O)c2cccnc2Oc2ccc3ccccc3c2)c1` reads 70%; that for `Cc1cc(C)cc(Oc2ccc(/C(=N/O)NC3CCC3)cn2)c1`, 99%. The same measure for `CCN(Cc1ccncc1)Cc1coc(-c2cccc3ccccc23)n1`: 27%; for `CCCN(Cc1coc(-c2ccccc2Cl)n1)C(C)CC` (stereo not given): -11%; for `Cc1ccccc1CN/C(=N\O)c1ccnc(Oc2ccc(F)c(Cl)c2)c1`: 14%. For `Cc1cc(C)cc(Oc2ccc(/C(=N/O)N(C)C3CCCCC3)cn2)c1`, the “% inhibition” value amounted to -8%. The same measure for `COc1cccc(CNCc2coc(-c3ccc(Cl)cc3Cl)n2)c1OC`: 6%; for `COc1ccc(CNCc2coc(-c3cccc(F)c3)n2)cc1OC`: 13%; for `Cc1ccc(/C(=N/O)N2CCC(N(C)C)C2)c(Oc2cccnc2)n1` (stereo not given): 7%.

As to `Cc1ccccc1-c1nc(CNC2CCN(Cc3ccccc3)C2)co1` (stereo not given), the “% inhibition” value was determined as 30%.

Take `Cc1cn(Cc2coc(-c3ccc(Cl)cc3Cl)n2)cn1`: the “% inhibition” value is recorded as 2%. The same measure for `CCOc1ccccc1-c1nc(CN2CC[C@@H]3CCCC[C@@H]3C2)co1`: 16%; for `COCCN(Cc1coc(-c2ccccc2C)n1)C(C)(C)C`: 2%. The result for `COc1ccc(Oc2ncccc2/C(=N/O)NCCN2CCOCC2)cc1` reads -10%. The result for `COc1cc(-c2nc(CNC[C@@H]3CC[C@H]4C[C@@H]3C4(C)C)co2)cc(OC)c1OC` reads 11%; that for `CN(C)CCNCc1coc(-c2cccc3ccccc23)n1`, 22%. As to `Cc1cc(C)cc(CN/C(=N\O)c2cccnc2Oc2cccc(C)c2C)c1`, the “% inhibition” value is recorded as -13%. The result for `COc1ccc(Oc2nc(C)ccc2/C(=N/O)NC2CCCC2)cc1` reads 101%; that for `Cc1ccc(Oc2ncccc2/C(=N/O)NCc2cccs2)c2c1CCC2`, 99%.
